About 10 (0.8%) of roughly 1,300 compounds were called active. No rule for the calls is given here. The list comes from a sample in which actives are over-represented; it also holds similar structures and randomly drawn compounds.
Target: Chaperone protein DnaK (Escherichia coli (strain K12)) (UniProt P0A6Y8)
Test: blockers of bacterial DnaK function – luminescence, E. coli K12, primary screen (AID 547);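 also: tested at 10 µM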
Details: DnaK chaperone assay, luminescence read-out; hits give low values

SMILES | luminescence
CN(N=O)c1ccc(O)c(O)c1 | 951000 cps (active)
NC(Cc1ccc(N(CCCl)CCCl)cc1)C(=O)O (stereo not given) | 2.5e+06 cps (inactive)
N[C@@H](CCl)C(=O)O | 2.4e+06 cps (inactive)
C[N+](C)(C)CC(=O)O | 2.7e+06 cps (inactive)
NC(Cc1cc(O)c(O)cc1O)C(=O)O (stereo not given) | 1.2e+06 cps (active)
CCN(CCCl)Cc1ccccc1Br | 2.7e+06 cps (inactive)
Oc1ccc2c3c1O[C@H]1c4[nH]c5ccccc5c4C[C@@]4(O)C(C2)N(CC2CC2)CCC314 (stereo not given in full) | 2.5e+06 cps (inactive)
C[C@]12CC[C@H]3[C@@H](CCC4C[C@H](O)CC[C@@]43C)[C@@H]1CC[C@@H]2O (stereo not given in full) | 2.6e+06 cps (inactive)
CCCN(CCC)CCc1ccc(O)c(O)c1 | 2.6e+06 cps (inactive)
CN(N=O)c1cc(O)ccc1O | 2.3e+06 cps (inactive)
